Sampled rows, rich in hits. Any-hit rate of the full collection: about 8.5%.
KDM4E inh: blocks human JMJD2E demethylase activity; B2RXH2; JMJD2E catalytic domain, FDH-coupled NADH fluorescence (FDH is formaldehyde dehydrogenase); Potency, µM (titrated, usually from 57.1 µM), inactives show at the highest dose activity change, negative = inhibition, usual class: inhibitors; hit rate 1.6% among 230,000;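 also: potency is read from the fitted curve at half-maximal effect; 0% = wells with enzyme and -100% = buffer wells without enzyme; nearly all actives have a fitted effect of over 50% in size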
Target sequence (B2RXH2 1-337 limits assumed): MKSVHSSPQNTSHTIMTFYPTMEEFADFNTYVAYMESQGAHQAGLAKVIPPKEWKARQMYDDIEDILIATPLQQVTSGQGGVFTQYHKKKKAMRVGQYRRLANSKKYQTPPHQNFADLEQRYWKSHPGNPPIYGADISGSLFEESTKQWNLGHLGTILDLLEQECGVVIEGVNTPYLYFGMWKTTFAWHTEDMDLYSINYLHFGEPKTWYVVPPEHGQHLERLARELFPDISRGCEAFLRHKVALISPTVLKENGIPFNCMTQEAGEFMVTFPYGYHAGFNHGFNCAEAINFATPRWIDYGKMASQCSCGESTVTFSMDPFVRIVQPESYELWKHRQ
Sfp inh: Sfp phosphopantetheinyl transferase inhibition; Q9F4F7; Biochemical Sfp PPTase activity, qHTS; Potency, µM, inactives show largest response in the series, negative = inhibition, usual class: inhibitors; hit rate 3.5% among 310,000; AID 1490; active = well fitted curve in the direction sought with a large enough effect; inconclusive = small, poorly fitted or top-dose-only effect, or another doubt; inactive = no such curve, though single readings can be large; an effect the other way counts as inactive or inconclusive;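 also: the enzyme is Sfp with the accession as filed and its product quenches rhodamine fluorescence; potency is read from the fitted curve at half-maximal effect; 0% = enzyme reaction without inhibitor and -100% = no enzyme wells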
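After 15 min at room temperature with compound, 15 nM Sfp received 5 uM rhodamine-CoA plus 12.5 uM BHQ-2-ybbR (50 mM Hepes pH 7.6, 10 mM MgCl2). Rate came from the fluorescence difference over 30 min, ex 525/em 598 nm.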
ALDH1A1 inh: blocks purified human ALDH1A1 activity | P00352 | Purified ALDH1A1, NADH fluorescence, propionaldehyde substrate | Potency, µM (doses to about 75.3 µM), inactives show at the highest dose activity, negative = inhibition, actives largely listed as inhibitors | hit rate 7.3% among 220,000 | AID 1030;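 also: potency is read from the fitted curve at half-maximal effect; plate controls were no enzyme wells and a reference inhibitor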
NPSR antag: antagonists of human neuropeptide S receptor cAMP signaling. Q6W5P4. CHO-NPSR cells, cAMP TR-FRET, antagonist mode. Potency, µM (top dose mostly 38.3 µM), for the others: top-dose activity change, negative = inhibition, actives largely listed as inhibitors. hit rate 1% among 220,000. AID 1461; active = well fitted curve in the direction sought with a large enough effect; inconclusive = small, poorly fitted or top-dose-only effect, or another doubt; inactive = no such curve, though single readings can be large; an effect the other way counts as inactive or inconclusive; also: potency is read from the fitted curve at half-maximal effect; nearly all actives have a fitted effect of over 50% in size
Target sequence (Q6W5P4 whole entry, looked up): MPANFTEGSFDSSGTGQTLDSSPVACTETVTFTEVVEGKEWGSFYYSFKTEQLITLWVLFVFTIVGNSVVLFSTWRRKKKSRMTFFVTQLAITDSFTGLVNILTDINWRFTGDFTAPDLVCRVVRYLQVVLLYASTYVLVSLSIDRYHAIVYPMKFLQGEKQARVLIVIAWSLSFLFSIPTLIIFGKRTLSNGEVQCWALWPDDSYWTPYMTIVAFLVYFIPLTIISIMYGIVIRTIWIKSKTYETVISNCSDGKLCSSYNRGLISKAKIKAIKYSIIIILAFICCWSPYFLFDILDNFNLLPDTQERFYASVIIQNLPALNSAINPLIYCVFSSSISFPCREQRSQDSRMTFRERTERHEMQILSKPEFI
FBPA coupling cs: inhibits coupling enzyme system, counter-screen for aldolase hits. coupling enzyme system counterscreen, AmpLite Red fluorescence. activity change, negative = inhibition, % at 58.2 µM, hits read low. hit rate 0.67% among 290,000; in the data active = activity change below about -30%
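Fluorescence at 525 nm excitation and 598 nm emission measured inhibition of the coupled detection system without aldolase. Compounds (at 57.5 uM final) were preincubated 10 min at room temperature with coupling enzyme reagent before a 20 min substrate/AmpLite Red step.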
GoLoco inh red: inhibitors of human Gai1-RGS12 GoLoco interaction (red fluorophore) | P63096 | Gai1:RGS12 GoLoco peptide FP, rhodamine, 10 min | Potency, µM (doses to about 61.6 µM), inactives show at the highest dose activity, negative = inhibition, usual class: inhibitors | hit rate 0.44% among 230,000; active = well fitted inhibition curve with a large enough effect, not every such curve was filed as active; inactive = no such curve, though single readings can be large or run the other way; also: potency is read from the fitted curve at half-maximal effect; nearly all actives have a fitted effect of over 30% in size
An asterisk follows results filed as active; ? = inconclusive; . = no result shown; ! = a repeat was not active; [ ] = remark or other dose. Unless noted, calls follow the shape of the dose curve; as a rule, active = well fitted inhibition curve with a large enough effect (not every such curve was filed as active); inconclusive = small, poorly fitted or top-dose-only effect, or another doubt; inactive = no such curve, though single readings can be large or run the other way. Unless noted, % is scaled to controls: 0 for no effect and ±100 for the full control effect.

SMILES | KDM4E inh | Sfp inh | ALDH1A1 inh | NPSR antag | FBPA coupling cs | GoLoco inh red
CC(OC(=O)c1oc2ccccc2c1COc1ccccc1)C(N)=O (configuration not stated) | -4% | -23% | 2.2µM* | 13% | 0 | -7%
O=C(NN=c1c(=O)c2ccccc2c1=O)c1ccccc1 | -6% | 7% | ? | 0%[46.1 µM] | -43* | 13%
N#Cc1cc2c(nc1SCc1nc3ccccc3[nH]1)CCC2 | ? | 56µM* | ? | -13%[46.1 µM] | -3 | 9%
CCN(CC)S(=O)(=O)c1ccc(N2CCCCC2)c(NC(=O)/C=C/c2ccc(OC)c(OC)c2)c1 | 1% | 17% | ? | -9%[46.1 µM] | 2 | 77%
NC(=S)Nc1ccc(F)c(F)c1F | 8% | 17% | . | 1% | -1 | 2%
C(=N\NC1=Nc2cccc3cccc1c23)/c1ccccc1 | -2% | ? | -1% | -5% | -13 | 105%
COc1ccc(NC(=O)c2ccco2)cn1 | . | 19% | . | . | -1 | .
CC1CCCCC1NC(=S)NC(=O)c1sc2ccccc2c1Cl (configuration not stated) | -10% | 32µM* | ? | 16% | -8 | 13%
Cc1cc(-c2csc(N)n2)c(C)n1CCC(C)C | -7% | 50µM* | ? | ? | -7 | 155%
CCn1c2ccccc2c2cc(N)ccc21 | ? | -22% | ? | -5%[46.1 µM] | -9 | -2%
CC(C)(C)c1nnc2sc(SCC(=O)c3ccc(Cl)cc3)nn2c1=O | -7% | ? | 4.5µM* | ? | 3 | 56%
Cc1csc(=O)n1CC(=O)OCC(=O)Nc1cc(Cl)ccc1[N+](=O)[O-] | . | 5% | . | . | 2 | .
CCC(NC(=O)COc1cc2c(c3oc(=O)c(C)c(C)c13)CCC(C)(C)O2)C(=O)O (configuration not stated) | . | 16% | . | . | 3 | .
O=C1CC(c2ccco2)Cc2nc(N3CCc4ccccc4C3)ncc21 (configuration not stated) | -6% | 25µM* | 13µM* | -15%[46.1 µM] | -3 | -6%
O=C(CCl)Nc1ccccc1C(=O)c1ccccc1 | 1% | 0% | 25µM* | -16% | 1 | 10%
COc1cc(C(=O)NCC(=O)N/N=C(\C)Cc2ccccc2)cc(OC)c1OC | . | 1% | . | . | -5 | .
O=C(Nc1ccccc1-c1ccccc1)c1cccc([N+](=O)[O-])c1 | -8% | 7% | 7.9µM* | -8%[46.1 µM] | 0 | -9%
Cc1cc(C)nc(SCC(=O)Nc2ncc(C(F)(F)F)cc2Cl)n1 | -12% | 10% | 10% | 13% | -1 | 3%
NS(=O)(=O)c1ccc(NC2=CC(c3ccc([N+](=O)[O-])cc3)N(c3ccc(S(N)(=O)=O)cc3)C2=O)cc1 (configuration not stated) | ? | 11µM* | ? | -4% | -1 | 4%
CCC1(O)CC2CN(CCc3c([nH]c4ccccc34)[C@@](C(=O)OC)(c3cc4c(cc3OC)N(C)C3[C@]45CCN4CC=C[C@@](CC)([C@@H](OC(C)=O)[C@]3(O)C(=O)OC)[C@H]45)C2)C1 (some centres not stated) | -20% | . | -11% | ? | . | 10%
COc1ccccc1CCn1c(=O)cnc2cncnc21 | . | 15% | 1.4µM* | . | 1 | 0%
O=C1c2ccccc2CC1Sc1nnc(-c2ccccn2)o1 (configuration not stated) | -5% | ? | 3.2µM* | ? | 3 | -4%
O=C1c2ccccc2C(=O)N1OS(=O)(=O)c1ccc(F)cc1 | . | 8.9µM* | . | . | 1 | .
O=C(CSc1ccc([N+](=O)[O-])cc1)NCC1CCCCC1 | 7% | -13% | 28µM* | -18% | 1 | -2%
CCC1=C2CC[C@H]3C(=O)N(c4ccccc4)C(=O)[C@H]3[C@H]2[C@@]2(C)C(=O)N(Cc3ccccc3)C(=O)N2C1=O | -26% | -4% | 20µM* | . | -1 | -3%
SMILES | KDM4E inh | Sfp inh | ALDH1A1 inh | NPSR antag | FBPA coupling cs | GoLoco inh red
Cc1cc(C(=O)N[C@H](c2ccccc2)[C@@]2(C)C[C@@H]2[C@@H](C)C(=O)Nc2ccc3ccccc3c2)n(C)n1 | -1% | -20% | 16µM* | -25% | -2 | 3%
N[C@H](C(=O)O)c1ccc(C(=O)O)cc1 | ? | 45µM*! | 8% | . | 0 | 7%
O=C1[C@H]2[C@H]3[C@H](O)[C@H](O)C/C(=N/OCc4ccccc4)[C@H]3CC[C@@H]2C(=O)N1C1CCCCC1 | . | 5% | -8%[13.5 µM] | . | 3 | .
CC(C)(C)NC(=O)CN(C(=O)c1snc(C(=O)NC2CCCCC2)c1N)c1ccc(F)cc1 | . | 23% | . | . | -5 | .
O=C1COc2ccc(N3C(=O)C=CC3=O)cc2N1 | 1% | 4µM* | 6.3µM* | ? | 5 | -24%
Cn1c(=O)c2c(O)c(C=Nc3ccc(F)cc3)c(=O)n(C)c2n(C)c1=O | 0% | 7% | . | 1%[7.67 µM] | 1 | -4%
Cc1nc(CNS(=O)(=O)c2ccc(F)cc2)cs1 | . | 11% | . | . | 3 | .
COc1ccc(N=C2SCC(c3ccccc3)=NN2C)cc1 | -6% | -7% | -3% | 2% | -1 | -8%
Cn1c(SCC(=O)N2c3ccccc3CCc3ccccc32)nnc1-c1cc2ccccc2cc1O | 7% | 13% | ? | ? | 4 | -7%
O=C1CCSc2ccc(Cl)cc2N1Cc1ccccc1 | -3% | 13% | 2% | -13%[46.1 µM] | 1 | 6%
CCCCC(=O)Nc1ccc2c(c1)nc1n2CCSC1 | 13% | -4% | 18µM* | 5%[46.1 µM] | 9 | -2%
COc1ccc(/C(O)=C2/C(=O)C(=O)N(c3ncccn3)C2c2ccc(F)cc2)cc1 (configuration not stated) | -7% | 13% | . | -45% | 10 | 5%
COc1cc(N=c2ssnc2Cl)cc(OC)c1 | 20µM* | 1.8µM* | 0.32µM* | -20%[46.1 µM] | -12 | 16µM*
N#CC1=C(SCC(=O)Nc2ccc(C(=O)O)cc2)NC(=O)CC1c1ccco1 (configuration not stated) | 6% | 32µM* | 13µM* | -19% | 5 | -3%
COc1ccc(NC(=O)/C(=C/c2ccc(OC(C)=O)c(OC)c2)NC(C)=O)cc1 | 4% | 5% | 4µM* | 10% | 5 | -1%
O=C(CSc1ccccc1Cl)N1CCC(c2nc3ccccc3s2)CC1 | -5% | -11% | 13µM* | -19%[46.1 µM] | -1 | -2%
C/C(=N\Nc1cc(-c2ccccc2)nc(-c2ccccc2)n1)c1ccc(O)c(C)c1 | -4% | 12% | -1% | -37% | 0 | 1%
O=[N+]([O-])c1ccc(C[n+]2ccc(Cc3ccccc3)cc2)cc1 | ? | -15% | 25µM* | -6% | -42* | -19%
Fc1ccc(COc2ccccc2CNCc2ccncc2)cc1 | 1% | -7% | ? | 23% | 1 | -1%
Cc1cc(C)n2nc(SCC(=O)Nc3ccccc3C)nc2n1 | . | 12% | . | . | 0 | .
CN(C)C(CNC(=O)c1ccc(C(F)(F)F)cc1)c1ccco1 (configuration not stated) | . | -3% | . | . | . | .
O=C(O)/C=C\C(=O)Nc1ccc(F)c(F)c1F | 0% | -7% | 22µM* | -10% | 6 | -7%

Screens: PubChem, National Center for Advancing Translational Sciences (NCATS)
